Measured values: PubChem BioAssay AID1159580 (chemical genetic matrix, 2015)
Where “and” joins values, the source holds several entries; their conditions need not be identical. Equal values may be shown once. The whole screen tested about 5,500 compounds, of which about 2,000 (36%) were called active. Inconclusive results (about 18%) are left out. Cut-off read from the data, not from the text of the source: active = normalized growth mostly below about 0.91 (no sharp cut-off); inconclusive = no clear call, values can overlap the other calls; inactive = mostly above about 0.92. This is one part of the list.

Assay: chemical genetic growth profiling, strain panel (AID 1159580);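 note: tested at 20 µM; growth read once vehicle control cultures reached saturation at 30 °C; 1 = growth at the plate median or of vehicle wells; lower values mean less growth of the strain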
Conditions: S. cerevisiae deletion strains, growth OD

Measured: normalized growth

CC(=O)OC1CCC23C(=O)OC45CCC(C6=CC(=O)OC6)C4(C)CCC2C5CCC3(O)C1 (centres undefined)
inactive: locus YAL021C, strain ccr4, stronger effect = lower value 1 | locus YAL026C, strain drs2, stronger effect = lower value 0.979 | locus YAL030W, strain snc1, stronger effect = lower value 0.996 | locus YBL061C, strain skt5, stronger effect = lower value 0.975 | locus YBR009C, strain hhf1, stronger effect = lower value 0.998 | locus YBR021W, strain FUR4, stronger effect = lower value 1 | locus YBR023C, strain chs3, stronger effect = lower value 0.991 | locus YBR171W, strain sec66, stronger effect = lower value 0.953 | locus YBR229C, strain ROT2, stronger effect = lower value 1.01 | locus YBR231C, strain swc5, stronger effect = lower value 0.987 | locus YBR279W, strain paf1, stronger effect = lower value 1.01 | locus YCL011C, strain gbp2, stronger effect = lower value 1 | locus YCL016C, strain dcc1, stronger effect = lower value 1.04 | locus YCL029C, strain bik1, stronger effect = lower value 1.02 | locus YCL061C, strain MRC1, stronger effect = lower value 0.997 | locus YCL069W, strain vba3, stronger effect = lower value 0.979 | locus YCR088W, strain abp1, stronger effect = lower value 0.986 | locus YDL005C, strain med2, stronger effect = lower value 0.98 | locus YDL035C, strain GPR1, stronger effect = lower value 1.05 | locus YDL040C, strain nat1, stronger effect = lower value 0.99 | locus YDL074C, strain BRE1, stronger effect = lower value 1.1 | locus YDL101C, strain DUN1, stronger effect = lower value 1.01 | locus YDL185W, strain tfp1, stronger effect = lower value 0.992 | locus YDL192W, strain arf1, stronger effect = lower value 1.03 | locus YDR001C, strain nth1, stronger effect = lower value 0.991 | locus YDR069C, strain doa4, stronger effect = lower value 0.963 | locus YDR101C, strain arx1, stronger effect = lower value 1 | locus YDR137W, strain rgp1, stronger effect = lower value 1.03 | locus YDR159W, strain sac3, stronger effect = lower value 0.961 | locus YDR162C, strain NBP2, stronger effect = lower value 1.03 | locus YDR195W, strain ref2 0.943 | locus YDR297W, strain sur2, stronger effect = lower value 0.987 | locus YDR318W, strain mcm21, stronger effect = lower value 1.02 | locus YDR334W, strain swr1, stronger effect = lower value 0.959 | locus YDR335W, strain msn5, stronger effect = lower value 0.992 | locus YDR388W, stronger effect = lower value 0.998 | locus YDR392W, strain spt3, stronger effect = lower value 0.962 | locus YDR502C, strain sam2, stronger effect = lower value 1.02 | locus YEL003W, strain gim4, stronger effect = lower value 0.988 | locus YEL037C, strain rad23, stronger effect = lower value 0.97 | locus YEL061C, strain CIN8 (second series), stronger effect = lower value 0.981 | locus YER015W, strain faa2, stronger effect = lower value 0.977 | locus YER016W, strain bim1, stronger effect = lower value 0.994 | locus YER110C, stronger effect = lower value 0.997 | locus YER111C, strain swi4, stronger effect = lower value 0.95 | locus YER155C, strain BEM2 (second series), stronger effect = lower value 0.968 | locus YER155C, strain BEM2, stronger effect = lower value 1 | locus YER167W, strain BCK2, stronger effect = lower value 1.01 | locus YFR010W, strain ubp6, stronger effect = lower value 0.959 | locus YGL078C, strain dbp3, stronger effect = lower value 1 | locus YGL086W, strain mad1, stronger effect = lower value 1 | locus YGL167C, strain pmr1, stronger effect = lower value 0.978 | locus YGL173C, strain kem1, stronger effect = lower value 0.972 | locus YGL227W, strain vid30, stronger effect = lower value 0.994 | locus YGL240W, strain doc1, stronger effect = lower value 0.973 | locus YGL248W, strain PDE1, stronger effect = lower value 1.06 | locus YGL253W, strain hxk2, stronger effect = lower value 0.98 | locus YGR135W, strain pre9, stronger effect = lower value 0.997 | locus YGR252W, strain gcn5, stronger effect = lower value 1 | locus YHR013C, strain ard1, stronger effect = lower value 0.994 | locus YHR027C, strain rpn1, stronger effect = lower value 0.971 | locus YHR030C, strain SLT2, stronger effect = lower value 1.02 and 0.956 | locus YHR079C, strain IRE1 (second series), stronger effect = lower value 0.994 | locus YHR079C, strain IRE1, stronger effect = lower value 0.984 | locus YHR094C, strain hxt1, stronger effect = lower value 1 | locus YHR129C, strain ARP1, stronger effect = lower value 1.02 | locus YHR142W, strain chs7, stronger effect = lower value 1.02 | locus YHR200W, strain rpn10, stronger effect = lower value 1.01 | locus YIL066C, strain RNR3, stronger effect = lower value 1.03 | locus YIL073C, strain SPO22, stronger effect = lower value 1.11 | locus YIL125W, strain kgd1, stronger effect = lower value 1.02 | locus YIR030C, strain dcg1, stronger effect = lower value 1 | locus YJL092W, strain hpr5, stronger effect = lower value 0.971 | locus YJL095W, strain BCK1 (second series), stronger effect = lower value 0.96 | locus YJL095W, strain BCK1, stronger effect = lower value 1.08 and 0.965 | locus YJL115W, strain asf1, stronger effect = lower value 0.979 | locus YJL129C, strain trk1, stronger effect = lower value 0.973 | locus YJL134W, strain LCB3, stronger effect = lower value 1.01 | locus YJL154C, strain vps35, stronger effect = lower value 0.988 | locus YJL164C, strain tpk1, stronger effect = lower value 1.04 | locus YJL166W, strain qcr8, stronger effect = lower value 0.977 | locus YJL168C, strain set2, stronger effect = lower value 1.01 | locus YJL187C, strain SWE1 (second series), stronger effect = lower value 1.02 | locus YJR043C, strain POL32, stronger effect = lower value 1.05 | locus YJR066W, strain TOR1, stronger effect = lower value 0.883 | locus YKL009W, strain mrt4, stronger effect = lower value 1.02 | locus YKL068W, stronger effect = lower value 1.01 | locus YKL085W, strain MDH1 (second series), stronger effect = lower value 1 | locus YKL085W, strain MDH1, stronger effect = lower value 1 | locus YKL160W, strain elf1, stronger effect = lower value 1.06 | locus YKR001C, strain vps1, stronger effect = lower value 1.02 | locus YKR026C, strain gcn3, stronger effect = lower value 0.976 | locus YKR091W, strain srl3, stronger effect = lower value 0.994 | locus YLL001W, strain dnm1, stronger effect = lower value 1.01 | locus YLL026W, stronger effect = lower value 0.996 | locus YLL041C, strain sdh2, stronger effect = lower value 0.966 | locus YLR027C, strain aat2, stronger effect = lower value 0.988 | locus YLR039C, strain RIC1, stronger effect = lower value 1.23 | locus YLR058C, strain SHM2, stronger effect = lower value 1.02 | locus YLR102C, strain apc9, stronger effect = lower value 0.994 | locus YLR113W, strain HOG1, stronger effect = lower value 1.01 | locus YLR221C, strain rsa3, stronger effect = lower value 0.981 | locus YLR258W, strain gsy2, stronger effect = lower value 1 | locus YLR262C, strain YPT6 (second series), stronger effect = lower value 1.01 | locus YLR268W, strain sec22, stronger effect = lower value 1.02 | locus YLR320W, strain mms22, stronger effect = lower value 0.988 | locus YLR342W, strain FKS1 (second series), stronger effect = lower value 1.06 | locus YLR342W, strain FKS1, stronger effect = lower value 0.995 | locus YLR357W, strain rsc2, stronger effect = lower value 0.973 | locus YLR370C, strain arc18, stronger effect = lower value 0.986 | locus YLR371W, strain rom2, stronger effect = lower value 1.02 | locus YLR384C, strain iki3, stronger effect = lower value 0.997 | locus YLR418C, strain cdc73, stronger effect = lower value 1.06 | locus YML016C, strain PPZ1, stronger effect = lower value 1.01 | locus YML032C, strain rad52, stronger effect = lower value 1.01 | locus YML120C, strain ndi1, stronger effect = lower value 1.01 | locus YML124C, strain tub3, stronger effect = lower value 1.01 | locus YMR058W, strain fet3, stronger effect = lower value 0.988 | locus YMR078C, strain ctf18, stronger effect = lower value 1.01 | locus YMR125W, strain sto1, stronger effect = lower value 0.992 | locus YMR129W, stronger effect = lower value 0.986 | locus YMR205C, strain PFK2, stronger effect = lower value 1.01 | locus YMR223W, strain ubp8, stronger effect = lower value 1 | locus YMR231W, strain pep5, stronger effect = lower value 0.97 | locus YMR263W, strain SAP30, stronger effect = lower value 1.01 | locus YMR307W, strain GAS1, stronger effect = lower value 1.16 | locus YNL067W, strain RPL9B, stronger effect = lower value 0.999 | locus YNL071W, strain lat1, stronger effect = lower value 0.994 | locus YNL183C, strain NPR1, stronger effect = lower value 0.922 | locus YNL209W, strain ssb2, stronger effect = lower value 0.996 | locus YNL233W, strain BNI4, stronger effect = lower value 1.05 | locus YNL248C, strain rpa49, stronger effect = lower value 0.989 | locus YNL250W, strain rad50, stronger effect = lower value 1.03 | locus YNL271C, strain bni1, stronger effect = lower value 1.02 | locus YNL298W, strain CLA4, stronger effect = lower value 1.01 | locus YNL307C, strain MCK1, stronger effect = lower value 1.02 | locus YNL322C, strain KRE1 (second series), stronger effect = lower value 0.987 | locus YNR049C, strain mso1, stronger effect = lower value 0.967 | locus YNR052C, strain pop2, stronger effect = lower value 0.996 | locus YOL006C, strain TOP1, stronger effect = lower value 1.28 | locus YOL012C, strain htz1 0.952 | locus YOL147C, strain pex11, stronger effect = lower value 1.02 | locus YOR001W, strain rrp6, stronger effect = lower value 0.929 | locus YOR061W, strain CKA2, stronger effect = lower value 1.02 | locus YOR069W, strain VPS5, stronger effect = lower value 1 | locus YOR070C, strain gyp1, stronger effect = lower value 0.982 | locus YOR080W, strain dia2, stronger effect = lower value 0.98 | locus YOR083W, strain WHI5, stronger effect = lower value 1.06 | locus YOR106W, strain vam3, stronger effect = lower value 1.05 | locus YOR136W, strain idh2, stronger effect = lower value 0.997 | locus YOR144C, strain elg1, stronger effect = lower value 1 | locus YOR184W, strain ser1, stronger effect = lower value 1.02 | locus YOR231W, strain MKK1, stronger effect = lower value 0.976 | locus YOR265W, strain rbl2, stronger effect = lower value 0.996 | locus YOR270C, strain vph1, stronger effect = lower value 1 | locus YOR290C, strain snf2, stronger effect = lower value 1.02 | locus YOR316C, strain cot1, stronger effect = lower value 1.02 | locus YPL051W, strain arl3, stronger effect = lower value 0.967 | locus YPL055C, strain LGE1, stronger effect = lower value 1.09 | locus YPL078C, strain atp4, stronger effect = lower value 1.06 | locus YPL106C, strain sse1, stronger effect = lower value 1 | locus YPL240C, strain hsp82, stronger effect = lower value 0.979 | locus YPL241C, strain CIN2, stronger effect = lower value 1.02 | locus YPL256C, strain CLN2, stronger effect = lower value 0.975 | locus YPR119W, strain clb2, stronger effect = lower value 0.999 | locus YPR141C, strain kar3, stronger effect = lower value 0.997 | locus YPR163C, strain tif3, stronger effect = lower value 1.01 | locus YPR167C, strain met16, stronger effect = lower value 1.02 | strain wtn01, stronger effect = lower value 1
